{
  "source": "PubChem BioAssay AID624337",
  "about": "(National Center for Advancing Translational Sciences (NCATS), 2012)",
  "note": "Records with an inconclusive call do not appear. Activity calls are given as the source filed them. Calls follow the shape of the dose curve; as a rule, active = well fitted curve in the direction sought with a large enough effect; inconclusive = small, poorly fitted or top-dose-only effect; inactive = flat fitted curve, though single readings scatter.",
  "data": [
    {"assay": "Quantitative high throughput screen for delayed death inhibitors of the malarial parasite plastid: Hit Validation with Dd2 at 96hr using Flow Cytometry", "details": "P. falciparum Dd2 growth; parasitemia, lower = inhibition: at 50 µM (top of the series)", "excerpt": "The goal of this screen is to discover new antimalarial compounds that act by inhibiting the development of the apicoplast organelle in the malarial parasite Plasmodium falciparum. Some antibiotics, such as azithromycin and tetracycline, are known to interfere with the apicoplast translational machinery, and have a potent antimalarial effect. […] We developed a cell-based quantitative high throughput screen that leverages this \"delayed death\" phenotype to enrich for compounds that target the apicoplast. To detect small molecules that cause the delayed death phenotype, erythrocytes infected with firefly luciferase-expressing parasites were incubated with compounds for either one or two generations, corresponding to 48 and 96 hours, respectively. Growth inhibition was detected by a decrease in luciferase activity. Compounds that inhibited parasite growth in the second generation at least five-fold more potently than in the first generation were defined as delayed death inducing. These compounds were selected for confirmatory screening using a flow cytometry based assay. This hit validation assay used the Dd2 cell line and measured at 96 hours. NIH Molecular Libraries Probe Production Network [MLPCN] NIH Chemical Genomics Center [NCGC] MLPCN Grant: R21 NS059500 Assay Provider: David Fidock and Eric Ekland, Columbia University\nTest compounds were diluted in 20 microliters of complete media (RPMI 1640 with 0.5% w/v Albumax (GIBCO), 24 mM sodium bicarbonate (Sigma) and 10 ug/mL gentamycin (Gibco)) in clear 384-well plates (Greiner). All liquid handling was conducted using a Bio Tek Precision 2000 pipetting system. Twenty microliters of infected erythrocytes, 0.2% parasitemia (for 48 hour time points) or 0.1% parasitemia (for 96 hour time points) were added to the compound dilutions (1% hematocrit, final concentration; 40 microliters, total culture volume). The assay plates were incubated for 48 hours, or 96 hours, at 37 masculine C in a humidified chamber (Billups- Rothenberg, Del Mar, CA, USA), gassed with 5%CO2/5%O2/ 90%N2. After two generations (96 hours), 5 microliters of culture were harvested and transferred to a second 384 well plate for fluorescent staining. Samples were stained with 30 microliters of 2 x SYBR Green I (Invitrogen) and 150nM MitoTracker Deep Red (Invitrogen) diluted in 0.9% NaCl, 0.2% dextrose (Baxter) supplemented with 2.5% Fetal Calf Serum (Gibco) (saline/FCS). Mature erythrocytes lack nuclei and mitochondria, therefore only parasitized erythrocytes retain the SYBR Green I and MitoTracker Deep Red. After 30 minutes at 37 masculine C, the stained cells were diluted in an additional 60 microliters of saline/FCS. The samples were harvested directly from the 384 well plate using a Hypercyt High Capacity Flow Platform (Intellicyt) paired with a C6 Flow Cytometer (Accuri). The flow cytometry files were analyzed using FlowJo software (FlowJo).", "values": [
      {"molecule": "COc1ccc(CNC(=O)C2CCC(CNS(=O)(=O)c3cccc4cccnc34)CC2)cc1", "note": "(configuration not stated)", "Potency": "38.9 µM (active)"},
      {"molecule": "COc1ccc(NC(=S)N2CCC(Cc3ccccc3)CC2)cc1OC", "parasitemia, lower = inhibition": "0.714 (active)"},
      {"molecule": "CCOc1ccc(NC(=O)C[n+]2ccc(N(C)C)cc2)cc1", "Potency": "0.121 µM (active)"},
      {"molecule": "Brc1cccc(OCCCCN2CCCCC2)c1", "Potency": "2.79 µM (active)"},
      {"molecule": "CC(C)C(=O)NCCSc1c[nH]c2ccccc12", "Potency": "5.01 µM (active)"},
      {"molecule": "CCCc1c(CC)c(=N)c2ccccc2n1C", "Potency": "0.113 µM (active)"},
      {"molecule": "CCOc1ccc(C(=O)Nc2ccc(N3CCN(C)CC3)cc2)cc1", "parasitemia, lower = inhibition": "0.471 (active)"},
      {"molecule": "CO[C@@H]1[C@@H](OC2OC(C)C(OC3CC(C)(O)C(OC(=O)CC(C)C)C(C)O3)C(N(C)C)C2O)[C@@H](CC=O)C[C@@H](C)C(=O)/C=C\\C2O[C@H]2C[C@@H](C)OC(=O)C[C@H]1OC(C)=O", "note": "(some centres not stated)", "Potency": "0.0981 µM (active)"},
      {"molecule": "CCOC(=O)c1ccc2c(c1)n(CC)c(/C=C/N(C)c1ccccc1)[n+]2CC", "Potency": "0.185 µM (active)"},
      {"molecule": "CCCCN(CCCNC(=O)C1CCN(C(=O)c2cc3sccc3n2C)CC1)Cc1ccccc1", "Potency": "0.389 µM (active)"},
      {"molecule": "CCCCOc1ccc(N2C(N)=NC(N)=NC23CCCCC3)cc1", "Potency": "4.34 µM (active)"},
      {"molecule": "Cc1ccc(-n2c(-c3ccc(Cl)cc3)c[n+]3c2CCC3)cc1", "Potency": "0.0825 µM (active)"},
      {"molecule": "Cc1ccc(CN2CCC(n3nccc3NC(=O)c3ccccc3C)CC2)o1", "Potency": "12.8 µM (active)"},
      {"molecule": "O=C(c1ccc([N+](=O)[O-])cc1)n1nc(-c2ccccc2)nc1NCc1ccc(F)cc1", "Potency": "24.6 µM (active)"},
      {"molecule": "COc1ccc(C(=O)N2CCN(S(=O)(=O)c3ccc(C)cc3C)CC2)cc1OC", "Potency": "29.7 µM (active)"},
      {"molecule": "CN(C)c1ccc(CN(C(=O)c2ccccc2Br)C2CCS(=O)(=O)C2)cc1", "note": "(configuration not stated)", "Potency": "29.1 µM (active)"},
      {"molecule": "CC1=Nc2cc(C(=O)N3CCCC3)ccc2Sc2ccc(C)cc21", "parasitemia, lower = inhibition": "0.0412 (active)"},
      {"molecule": "COc1ccc2cc3cc(C(=O)Nc4ccc5c(c4)OCO5)oc3nc2c1", "Potency": "24.9 µM (active)"},
      {"molecule": "COc1ccc2c(ccc[n+]2CC(=O)c2ccccc2)c1", "Potency": "5.18 µM (active)"},
      {"molecule": "O=C(Nc1ccccc1N1CCOCC1)c1cccc(S(=O)(=O)N2CCOCC2)c1", "Potency": "10.6 µM (active)"},
      {"molecule": "Clc1ccc(-c2c[n+](Cc3ccc(Cl)cc3Cl)c3n2CCCCC3)cc1", "Potency": "0.244 µM (active)"},
      {"molecule": "COc1ccccc1N1CCN(CCC(=O)Nc2ccc(F)cc2)CC1", "Potency": "8.91 µM (active)"},
      {"molecule": "CCOc1ccc(S(=O)(=O)Nc2cc(S(=O)(=O)N(CC)CC)ccc2N2CCCC2)cc1", "Potency": "13.9 µM (active)"},
      {"molecule": "COc1ccc(Nc2nnc(-c3ccc(C)cc3)c3ccccc23)cc1C(=O)N1CCCCC1", "Potency": "25.7 µM (active)"},
      {"molecule": "COc1cccc(CN2CCN(c3nc4nonc4nc3N3CCCCC3)CC2=O)c1", "Potency": "5.78 µM (active)"},
      {"molecule": "CCC(=O)OC1C(N(C)C)CC(C)O[C@H]1O[C@H]1[C@H](C)[C@@H](O[C@H]2CC(OC)[C@@H](O)C(C)O2)[C@H](C)C(=O)O[C@@H](CC)[C@](C)(O)[C@@H](O)[C@H](C)C(=O)[C@@H](C)C[C@]1(C)O", "note": "(some centres not stated)", "Potency": "4.56 µM (active)"},
      {"molecule": "CC(=O)NC[C@@H]1CN(c2ccc(N3CCOCC3)c(F)c2)C(=O)O1", "Potency": "18 µM (active)"},
      {"molecule": "CCc1nc(SCC(=O)Nc2ccc(N(C)C)cc2)n[nH]1", "Potency": "15.1 µM (active)"},
      {"molecule": "c1csc(CNc2ncnc3nc[nH]c23)c1", "Potency": "31.3 µM (active)"},
      {"molecule": "Cc1c(F)c(N2CCNC(C)C2)cc2c1c(=O)c(C(=O)O)cn2C1CC1", "note": "(configuration not stated)", "Potency": "0.479 µM (active)"},
      {"molecule": "N#Cc1cccc(NC(=O)Cn2c3[n+](c4ccc(C(F)(F)F)cc42)CCCCC3)c1", "Potency": "0.424 µM (active)"},
      {"molecule": "CCCCN(CCCNC(=O)c1ccc(CS(=O)(=O)c2ccc(OC)cc2)o1)Cc1ccccc1", "Potency": "1.66 µM (active)"},
      {"molecule": "O=C(CNC(=O)C1CCCCC1)OC(C(=O)c1ccccc1)c1ccccc1", "note": "(configuration not stated)", "parasitemia, lower = inhibition": "0.991 (active)"},
      {"molecule": "COCCNC(=O)c1cccc(OC2CCN(Cc3cccc(SC)c3)CC2)c1", "parasitemia, lower = inhibition": "1.86 (inactive)"},
      {"molecule": "Cc1ccc(S(=O)(=O)Nc2ccc(C(=O)Nc3ccncc3)cc2)cc1", "Potency": "14 µM (active)"},
      {"molecule": "O=C(CSc1ccc(-c2cccnc2)nn1)Nc1ccccc1C(F)(F)F", "Potency": "6.51 µM (active)"},
      {"molecule": "Cc1sc2nc[nH]c(=O)c2c1-c1ccc(Cl)cc1", "Potency": "9.78 µM (active)"}
    ]}
  ]
}
